These results are taken from PubChem BioAssay (Tox21).

SMILES strings stand for the structures. A number with no mark means an inactive call. Entries that show only a call come without a potency. Active and inactive are the calls of the source. Calls follow the shape of the dose curve; as a rule, active = well fitted activation curve with a large enough effect in the repeat runs; inconclusive = weak or mixed curves; inactive = flat fitted curve, though single readings scatter.

The experiment can be described thus: A CellTox Green Cytotoxicity Assay to monitor cytotoxicity in HEK293 cells - 0 hour (AID 1224869). Also: nearly all actives have a fitted effect of over 50% in size. Conditions: CellTox Green fluorescence; series mostly up to 76.8 µM; cytotoxicity: at the top concentration. The source says:
National Center for Advancing Translational Sciences [NCATS]
NIH Chemical Genomics Center [NCGC]
U.S. Environmental Protection Agency [EPA]
National Institutes of Environmental Health Sciences [NIEHS]
National Toxicology Program [NTP]
Cell-based models are critical for drug discovery. Determining the natural cytotoxic effects resulting from test compounds is an essential research activity. A CellTox Green Cytotoxicity Assay to monitor cytotoxicity in real time of continues cell culture during 40 hours of the compound treatment was used to screen Tox21 10K library compounds in Hek293 cells. CellTox Green Cytotoxicity Assay is a nonlytic, homogeneous, biofluorescent method to measure cytotoxicity in cell culture after experimental manipulation. The assay system uses a proprietary asymmetric cyanine dye that is excluded from viable cells but preferentially stains the dead cell's DNA. […] Viable cells produce no appreciable increases in fluorescence. Therefore, the fluorescence signal produced by the binding interaction with dead cell DNA is proportional to cytotoxicity.
The mixture of Hek293 cell suspension and reagents were dispensed at 600cells/6 ul/well in 1536-well tissue culture treated black solid bottom plates using a Multidrop dispenser. After the assay plates were incubated at a 37 C/5% CO2 incubator for 5 hours, 23 nL of compounds dissolved in DMSO, positive and negative controls was transferred to the assay plate by a pintool work station. The plates were incubated at 37 C for 40 hours. The fluorescence intensity were measured at 0h, 8h, 16h, 24h, 32h and 40h time points using ViewLux plate reader during compound treatment.
Regarding `CCCCOCCO`, the Potency result was “inactive”.
As to `O=[N+]([O-])c1cccc(Cl)c1`, the Potency entry was “inactive”.
`CN(CCOc1ccc(CC2SC(=O)NC2=O)cc1)c1ccccn1` (stereo not given): the Potency entry was “inactive”.
Regarding `CC1COc2ccccc2N1C(=O)C(Cl)Cl` (stereo not given), the Potency result was “inactive”.
In the case of `NC(=O)NNc1ccccc1`, the Potency entry is “inactive”.
For `c1ccc2ccccc2c1`, the Potency entry was “inactive”.
On the same count and under the same terms, to `O=C(O)c1cc(-c2ccccc2)nc2ccccc12` belongs “inactive”.
On to `Clc1ccc(Cl)c(Cl)c1Cl`, for which the Potency entry is “inactive”.
As to `CCCCC(CC)C(=O)OCCOCCOCCOC(=O)C(CC)CCCC` (stereo not given), the Potency result was “inactive”.
For `CS(=O)(=O)c1ccc([C@@H](O)[C@@H](CO)NC(=O)C(Cl)Cl)cc1`, the Potency entry was “inactive”.
Take `Cc1cc(Cc2ccc(N)c(C)c2)ccc1N`: the Potency result is “inactive”.
On the same count and under the same terms, the entry for `CC(=O)Nc1ccc(C(=O)O)cc1` is “inactive”; for `Oc1ccc(OCc2ccccc2)cc1` it is “inactive”.
For the molecule `CCCCC(CC)COC(C)=O` (stereo not given), the Potency entry is “inactive”.
As for `OCCOCCOCCOCCO`, the Potency entry was “inactive”.
Consider `O=Nc1ccc(O)cc1`, for which the Potency result was “inactive”.
`CCCCCCC(C)(C)S`: the Potency result was “inactive”.
Take `CCCCCCCCCCCCOCC1CO1` (stereo not given): the Potency result is “inactive”.
Turning to `CCCCOCCOCCOC(=O)CCCCC(=O)OCCOCCOCCCC`, the Potency entry is “inactive”.
On to `Nc1nc2ncc(CNc3ccc(C(=O)N[C@@H](CCC(=O)O)C(=O)O)cc3)nc2c(=O)[nH]1`, for which the Potency entry was “inactive”.
Take `CCCCCCCCCCCCN`: the Potency result is “inactive”.
With `CCCCCCCCCCC=CC1CC(=O)OC1=O` (stereo not given), the Potency result is “inactive”.
With `CCc1ccc(O)cc1`, the Potency entry is “inactive”.
Take `NCc1cccc(CN)c1`: the “cytotoxicity” value was 2.37%.
Consider `CN(C)c1cccc(O)c1`, for which the Potency entry was “inactive”.
`C=CC(=O)OCCCCCCCC(C)C`: the Potency entry is “inactive”.
Still for that read-out and setting: to `CCCCC/C=C\C/C=C\CCCCCCCC(=O)OC` belongs “inactive”.
Turning to `CCCCCC/C=C/CCCCCCCC(=O)O`, the Potency entry is “inactive”.
Consider `Cc1ccc(N)c(S(=O)(=O)O)c1`, for which the Potency result was “inactive”.
With `CCC(=O)O`, the Potency entry was “inactive”.
For `O=C1O[C@H](CO)[C@@H](O)[C@H](O)[C@H]1O`, the Potency entry is “inactive”.
On to `C=C(C)C(=O)OCCCCCCCCCCCC`, for which the Potency result is “inactive”.
For the molecule `O=C(c1cc(O)c(O)c(O)c1)c1ccc(O)c(O)c1O`, the Potency result was “inactive”.
The same measure, in the same setting: the entry for `O=S(=O)(O)c1cc(S(=O)(=O)O)c2c(N=Nc3ccccc3)c(O)ccc2c1` is “inactive”; for `CS(=O)(=O)Nc1ccc([N+](=O)[O-])cc1Oc1ccccc1` it is “inactive”.
For `CC(C)(C)C1CCC(O)CC1` (stereo not given), the Potency result is “inactive”.
Same read-out and setting: the entry for `CC(C)(CO)COC(=O)C(C)(C)CO` is “inactive”; for `C=C(C)C(=O)OCCCCCC` it is “inactive”.
With `Cn1c([N+](=O)[O-])cnc1COC(N)=O`, the “cytotoxicity” value is -9.05%.
With `COCC(=O)O`, the Potency result was “inactive”.
